Where “and” joins values, the source holds several entries; their conditions need not be identical. Equal entries are not always repeated. Records with an inconclusive call do not appear. A structure can be active in one record and inactive in another. Calls of active or inactive are those of the source. Rule for the calls, unless noted: active = hit-call score of the fitted dose curve at least 0.9, where 1 is the maximum; inconclusive = response in the unintended direction; inactive = score below 0.9.
Tests used:
[1] = TOX21_p53_BLA_p2_viability: Viability Assessment in the Tox21 HCT-116 p53 Agonism Beta-lactamase Assay, Phase 2 (AID 2283591);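 note: compound exposure lasted 16 h at 37 °C; actives lower the ATP signal meaning cytotoxicity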
How it was run: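 HCT116 p53-bla cells, 4000/well, dosed after 5 h plating (217-fold dilution of DMSO stocks) and incubated 16 h at 37C. Viability taken as cellular ATP by CellTiter-Glo luminescence after 30 min RT; signal loss marks cytotoxicity.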

[2] = target: Cellular tumor antigen p53 (Homo sapiens) (UniProt P04637); experiment: TOX21_p53_BLA_p2_ratio: Tox21 HCT-116 p53 Agonism Beta-lactamase Assay, Ratio, Phase 2 (AID 2283592)
How it was run: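 Plated HCT116 p53-bla cells (4000/well) received compound after 5 h, then 16 h at 37C/5% CO2. CCF4-AM added, 2 h RT. Ratio of 460 to 530 nm emission taken as the p53 reporter signal.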

[3] = TOX21_p53_BLA_p3_viability: Viability Assessment in the Tox21 HCT-116 p53 Agonism Beta-lactamase Assay, Phase 3 (AID 2283593);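 note: cells exposed to compound for 16 h before reading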
How it was run: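 HCT116 cells, 4000/well, dosed 5 h after plating by pin transfer (217-fold dilution from DMSO stock) and incubated 16 h at 37C, 5% CO2. Viability read as ATP luminescence with CellTiter-Glo after 30 min at room temperature.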

[4] = target: Cellular tumor antigen p53 (Homo sapiens) (UniProt P04637); experiment: TOX21_p53_BLA_p3_ratio: Tox21 HCT-116 p53 Agonism Beta-lactamase Assay, Ratio, Phase 3 (AID 2283596)
How it was run: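 Cells were seeded at 4000/well, rested 5 h at 37C, then dosed with DMSO compound solutions (217-fold dilution) for 16 h. CCF4-AM substrate was loaded for 2 h at room temperature, and the 460/530 nm emission ratio was fitted for gain of signal versus DMSO.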

[5] = TOX21_p53_BLA_p4_viability: Viability Assessment in the Tox21 HCT-116 p53 Agonism Beta-lactamase Assay, Phase 4 (AID 2283597);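 note: hits lower the luminescence signal meaning cytotoxicity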
How it was run: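 Readout: ATP luminescence (CellTiter-Glo), measured 30 min after reagent addition at RT. The reagent followed a 2 h CCF4-AM incubation, and the cells had been exposed to compound for 16 h at 37C.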

[6] = target: Cellular tumor antigen p53 (Homo sapiens) (UniProt P04637); experiment: TOX21_p53_BLA_p5_ratio: Tox21 HCT-116 p53 Agonism Beta-lactamase Assay, Ratio, Phase 5 (AID 2283599)
How it was run: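 HCT-116 p53-bla cells (4000/well) plated 5 h, dosed with compound (217-fold DMSO dilution) for 16 h at 37 C; CCF4-AM substrate 2 h at room temperature. Activity is the 460/530 nm emission ratio (405 nm excitation), fitted in gain-of-signal direction versus DMSO.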

[7] = TOX21_p53_BLA_p5_viability: Viability Assessment in the Tox21 HCT-116 p53 Agonism Beta-lactamase Assay, Phase 5 (AID 2283600)
How it was run: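 Workflow: seed 4000 cells per well, wait 5 h, add compounds (DMSO, 217-fold dilution), incubate 16 h, load CCF4-AM 2 h, add CellTiter-Glo, read luminescence after 30 min.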

[8] = target: Cellular tumor antigen p53 (Homo sapiens) (UniProt P04637); experiment: TOX21_p53_BLA_p4_ratio: Tox21 HCT-116 p53 Agonism Beta-lactamase Assay, Ratio, Phase 4 (AID 2283601)
How it was run: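 HCT-116 p53 beta-lactamase reporter cells (4000/well) preincubated 5 h, then compound (217-fold dilution of DMSO stock) for 16 h at 37C. CCF4-AM substrate added 2 h at room temperature; 460/530 nm emission ratio fitted upward versus DMSO.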

[9] = CCTE_Harrill_HTTr_Viability_MCF7: CCTE's 6-hour Cell Viability Assessment for the High-Throughput Transcriptomics (HTTr) Platform, in MCF-7 cells cultured in DMEM + 10% fetal bovine serum, Harrill Lab (AID 2284010; active = hit-call score of the fitted dose curve at least 0.9, where 1 is the maximum; inactive = score below 0.9)
How it was run: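 PI exclusion, high-content imaging; 8-pt dilution series, 6 h exposure; bidirectional fit vs DMSO (neg. ctrl/baseline); gain of signal = loss of membrane integrity.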

[10] = CCTE_Harrill_HTTr_Apoptosis_MCF7: CCTE's 6-hour Apoptosis Assessment for the High-Throughput Transcriptomics (HTTr) Platform, in MCF-7 cells cultured in DMEM + 10% fetal bovine serum, Harrill Lab (AID 2284011; active = hit-call score of the fitted dose curve at least 0.9, where 1 is the maximum; inactive = score below 0.9)
How it was run: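 MCF-7 (DMEM + 10% FBS), 384-well; 8-pt dilution series, 6 h chemical exposure; caspase-3/7 activation via CellEvent Caspase 3/7 Green, HCI; bidirectional fit vs DMSO.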

Measured: AC50

Chain of Cellular tumor antigen p53 (Homo sapiens) (P04637 whole entry, looked up): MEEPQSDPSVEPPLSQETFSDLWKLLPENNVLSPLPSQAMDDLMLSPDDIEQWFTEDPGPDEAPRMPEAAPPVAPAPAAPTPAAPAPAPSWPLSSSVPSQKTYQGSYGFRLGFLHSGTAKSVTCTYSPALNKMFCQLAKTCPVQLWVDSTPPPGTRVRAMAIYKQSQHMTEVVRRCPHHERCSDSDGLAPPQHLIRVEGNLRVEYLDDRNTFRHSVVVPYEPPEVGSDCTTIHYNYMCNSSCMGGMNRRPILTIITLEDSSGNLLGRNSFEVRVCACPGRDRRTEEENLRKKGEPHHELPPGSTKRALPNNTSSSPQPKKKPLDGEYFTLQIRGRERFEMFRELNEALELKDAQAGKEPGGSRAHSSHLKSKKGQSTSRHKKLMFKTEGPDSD

CC(COc1ccccc1)N(CCCl)Cc1ccccc1 (stereo unspecified)
inactive: [1] | [2] | [3] | [4] | [5] | [6] | [7] | [8] | [9] | [10]
active: [3] 54.6 µM and 79.1 µM | [4] 23.1 µM

CSc1ccc2c(c1)N(CCC1CCCCN1C)c1ccccc1S2 (stereo unspecified)
active: [1] 37 µM and 75.4 µM | [2] 43.6 µM and 79 µM | [3] 73 µM | [5] 35.8 µM and 59.3 µM | [6] 43.3 µM and 86 µM | [7] 43.8 µM and 85.2 µM | [8] 43.4 µM and 82.3 µM
inactive: [3] | [4]

C=C(CC)C(=O)c1ccc(OCC(=O)O)c(Cl)c1Cl
inactive: [1] | [3] | [5] | [6] | [7]
active: [2] 13.8 µM and 6.46 µM | [4] 50.8 µM and 38.9 µM | [5] 45.8 µM | [6] 24.7 µM

O=[N+]([O-])c1cccc(C(F)(F)F)c1
inactive: [1] | [2] | [3] | [4]

CCOC(=O)c1ccc(OCCN2C[C@H](O)[C@@H](O)[C@H](O)[C@H]2CO)cc1
inactive: [1] | [2] | [3]

CC(C)(C)CC(C)(C)c1ccc(OCCO)cc1
inactive: [1] | [2] | [4] | [5] | [6] | [7] | [8]
active: [2] 5.43 µM | [5] 35.6 µM

CCCCCCCCCC(=O)NO
inactive: [1] | [2] | [3] | [4] | [5] | [6] | [7] | [8]
active: [2] 23.1 µM | [8] 24.3 µM

CC[C@H]1OC(=O)[C@H](C)[C@@H](O[C@H]2C[C@@](C)(OC)[C@@H](O)[C@H](C)O2)[C@H](C)[C@@H](O[C@@H]2O[C@H](C)C[C@H](N(C)C)[C@H]2O)[C@](C)(OC)C[C@@H](C)C(=O)[C@H](C)[C@@H](O)[C@]1(C)O
inactive: [1] | [2] | [3] | [4] | [5] | [6]

C[C@H](CN1CCCC1)C(=O)c1ccc(C(F)(F)F)cc1
inactive: [1] | [2] | [3] | [4] | [5]

CC1=CC[C@H](CC=O)C1(C)C
inactive: [1] | [2] | [3] | [4] | [5] | [6]

O=S(=O)(O)c1ccc2nc(-c3ccccc3)[nH]c2c1
active: [1] 30.2 µM and 19.9 µM | [3] 15.6 µM | [5] 33.8 µM and 23 µM | [7] 24.8 µM
inactive: [2] | [3] | [4] | [7] | [8]

CCC[C@@H]1C[C@@H](C(=O)N[C@@H]([C@H]2O[C@H](SC)[C@H](O)[C@@H](O)[C@H]2O)[C@@H](C)O)N(C)C1
inactive: [1] | [2] | [3] | [4]

Cc1cccc2cccnc12
inactive: [1] | [2] | [3] | [4] | [5]

Cc1c(C)c2c(c(C)c1OC(=O)CCC(=O)O)CC[C@@](C)(CCC[C@H](C)CCC[C@H](C)CCCC(C)C)O2
active: [3] 46.5 µM and 41.2 µM | [4] 67.7 µM
inactive: [1] | [2] | [4] | [5] | [6] | [7] | [8]

O=c1cc(CO)occ1O
inactive: [1] | [2] | [3] | [4] | [5] | [6]

CC(C)[C@H](N)C(=O)OCCOCn1cnc2c(=O)[nH]c(N)nc21
inactive: [1] | [2] | [3] | [4] | [5]

— PubChem BioAssay (EPA / NIEHS)
